Laboratory results reported in PubChem BioAssay (NCATS).
Inconclusive results are not listed. Values without a mark were called inactive. The call rests on the fitted dose curve; in most records, active means well fitted inhibition curve with a large enough effect; inconclusive means small, poorly fitted or top-dose-only effect; inactive means no such curve, though single readings can be large or run the other way.

Test: S16 Schwann cell PMP22 intronic element firefly luciferase assay (AID 624032); further: nearly all actives have a fitted effect of over 30% in size
Conditions: S16 rat Schwann cells, PMP22 element FLuc, 24 h; series mostly up to 57.5 µM; activity change, negative = inhibition: at the top concentration
Procedure, shortened: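 Rat S16 Schwann cells stably carrying a PMP22 intronic element-driven Fluc reporter were seeded overnight, then exposed to compounds for 24 h at 37 °C. Luminescence was normalized to PTC124 (positive control) and DMSO (0% activity).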

| Structure (SMILES) | activity change, negative = inhibition |
| --- | --- |
| COC(=O)c1cccnc1 | 1.32% |
| COc1ccc(Cc2cnc(N)nc2N)cc1OC | 0.566% |
| CNCc1ccccc1 | -35.2% |
| Cn1c([N+](=O)[O-])cnc1COC(N)=O | 33.8% |
| CC(C)CCCC(C)CCCC(C)CCCCC(C)CCCC(C)CCCC(C)C (configuration not stated) | -1.81% |
| CC(=O)N(CC(O)CO)c1c(I)c(C(=O)NCC(O)CO)c(I)c(C(=O)NCC(O)CO)c1I (configuration not stated) | -2.25% |
| Nc1ncnc2c1ncn2[C@@H]1O[C@H](COP(=O)(O)O)[C@@H](O)[C@H]1O | -11.6% |
| CCc1cccc(CC)c1NC(=O)CN(CC(=O)O)CC(=O)O | 25.9% [at 25.7 µM] |
| CCCCCC(C)N (configuration not stated) | -7.89% |
| CC(=O)OC[C@H]1O[C@@](COC(C)=O)(O[C@H]2O[C@H](COC(C)=O)[C@@H](OC(C)=O)[C@H](OC(C)=O)[C@H]2OC(C)=O)[C@@H](OC(C)=O)[C@@H]1OC(C)=O | 9.71% |
| O=c1[nH]c2cc(C(F)(F)F)c(N3CCOCC3)cc2n(CP(=O)(O)O)c1=O | -11.9% |
| O=c1[nH]c(=O)c2ccccc2o1 | -1.71% |
| CC(C(=O)O)c1ccc2c(c1)Cc1cccnc1O2 (configuration not stated) | -30.5% |
| CC(N)CCCC(C)(C)O (configuration not stated) | 24% |
| CC(CSC(=O)c1ccccc1)C(=O)N1C[C@@H](Sc2ccccc2)C[C@H]1C(=O)O (some centres not stated) | -10.6% |
| COc1nccnc1NS(=O)(=O)c1ccc(N)cc1 | -5.75% |
| CN1C[C@@H]2C[C@H]1CN2c1cc2c(cc1F)c(=O)c(C(=O)O)cn2C1CC1 | -5.86% |
| CC(=O)NCc1c(I)c(NC(C)=O)c(I)c(C(=O)O)c1I | 31.2% |
| Cc1ncc(CO)c(CN)c1O | -19.1% |
| CC[N+](C)(CC)CCOC(=O)C1c2ccccc2Oc2ccccc21 | 11.7% |
| CCN(CC)CCc1nc(-c2ccccc2)no1 | 26.3% [at 25.7 µM] |
| CNc1c2c(nn1C)CCCC2 | 6.69% |
